In PubChem BioAssay (NCATS):
Results filed as inconclusive are left out. Active and inactive are the calls of the source. Calls come from the whole dose curve; as a rule, active = well fitted inhibition curve with a large enough effect in the repeat runs; inconclusive = weak or mixed curves; inactive = flat fitted curve, though single readings scatter.

target: Cytochrome P450 2D6 (Homo sapiens) (UniProt P10635); assay: Cytochrome P450 family 2 subfamily D member 6 (CYP2D6) small molecule antagonists: luciferase biochemical (cell-free) qHTS assay (AID 1645840); settings: P450-Glo CYP2D6 enzyme, luciferin luminescence, 1 h; series mostly up to 57.4 µM; activity change, negative = inhibition: at the top concentration; note: nearly all actives have a fitted effect of over 55% in size
In short: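 P450-Glo CYP2D6 system: proluciferin substrate converted by enzyme to luciferin, read by luminescence proportional to activity. Enzyme-substrate mix with compound 10 min at room temperature, then NADPH regeneration 1 h before detection reagent.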
% is set by controls: 0 for no effect and ±100 for the full control effect; potency is the fitted concentration of half-maximal effect.

Sequence of Cytochrome P450 2D6 (Homo sapiens) (P10635 whole entry, looked up): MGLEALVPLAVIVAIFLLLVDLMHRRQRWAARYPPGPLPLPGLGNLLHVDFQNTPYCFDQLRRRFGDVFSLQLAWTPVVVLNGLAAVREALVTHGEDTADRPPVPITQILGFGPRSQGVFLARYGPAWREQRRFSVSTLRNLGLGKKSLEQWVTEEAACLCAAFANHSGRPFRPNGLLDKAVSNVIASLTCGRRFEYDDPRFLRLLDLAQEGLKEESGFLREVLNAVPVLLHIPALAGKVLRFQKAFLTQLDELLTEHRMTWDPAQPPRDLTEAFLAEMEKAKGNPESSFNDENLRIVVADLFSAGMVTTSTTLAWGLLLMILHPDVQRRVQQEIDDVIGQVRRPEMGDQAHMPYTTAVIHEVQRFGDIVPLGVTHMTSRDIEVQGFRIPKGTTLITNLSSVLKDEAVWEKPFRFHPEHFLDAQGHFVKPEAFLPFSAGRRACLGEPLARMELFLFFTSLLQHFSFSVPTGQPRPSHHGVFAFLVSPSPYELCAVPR

Row | SMILES | activity change, negative = inhibition | Potency
1 | Cc1cc(C(=O)Nc2cccc(C(=O)Nc3cccc(C(F)(F)F)c3)c2)on1 | 11.5% (inactive) | 
2 | O=C(CC(c1ccccc1)c1ccccc1)N1CCN(C(c2ccccc2)c2ccccc2)CC1 | 1.9% (inactive) | 
3 | COc1ccc(C(=O)C2CCN(CC(=O)N(Cc3nc4c(c(=O)[nH]3)COCC4)CC3CC3)CC2)cc1 | -16.1% (inactive) | 
4 | CCN(Cc1cccnc1)C(=O)CN(c1ccc(OC)nc1)S(=O)(=O)c1ccccc1C | 2.16% (inactive) | 
5 | CN1CCc2nc(C(=O)N[C@@H]3C[C@@H](C(=O)N(C)C)CC[C@@H]3NC(=O)C(=O)Nc3ccc(Cl)cn3)sc2C1 | 23.9% (inactive) | 
6 | Cc1cc(C)c(Nc2ccnc(Nc3ccc(C#N)cc3)n2)c(C)c1 |  | 10.7 µM (active)
7 | Cc1cc(C(N)=O)ccc1-n1c(CCC(=O)O)ccc1-c1ccc(-n2ccnc2)cc1 |  | 0.952 µM (active)
8 | Cc1cccc2c1NC(=O)C2(c1ccc(O)cc1)c1ccc(O)cc1 |  | 26.8 µM (active)
9 | CC(NC(=O)CCc1nc2ccccc2c(=O)[nH]1)c1ccccc1 (centres undefined) | 1.33% (inactive) | 
10 | Cc1cccc(/C=N/Nc2cc(N3CCOCC3)n3nc(-c4ccncc4)cc3n2)c1 |  | 3.79 µM (active)
11 | COC(=O)CCSCc1ccc(-c2onc(C)c2NC(=O)OC(C)c2ccccc2Cl)cc1 (centres undefined) |  | 2.68 µM (active)
12 | Cn1cc(-c2ccc3nnc(Sc4ccc5nn(C)cc5c4)n3n2)cn1 | -7.54% (inactive) | 
13 | CC1COC(Nc2ccc3ncnc(Nc4ccc(OCc5nccs5)c(Cl)c4)c3c2)=N1 (centres undefined) |  | 10.7 µM (active)
14 | O=C(Nc1ccccc1)N1CCN(Cc2ccc3ccccc3n2)CC1 | -16.7% (inactive) | 
15 | N#Cc1ccc(C(=O)N2CCC3(CC2)N=C(N)c2c(F)ccc(F)c2N3)cn1 |  | 15.1 µM (active)
16 | O=C(O)[C@@H]1C[C@H]2C[C@@H](CCc3nn[nH]n3)CC[C@H]2CN1 | 1.85% (inactive) | 
17 | C#CCN(Cc1cc2c(=O)[nH]c(C)nc2cc1Br)c1ccc(C(=O)NCc2cccnc2)cc1 | 1.1% (inactive) | 
18 | O=C(O)c1ccccc1NC(=O)N1CCC(c2ccccc2C(F)(F)F)CC1 | -26.8% (inactive) | 
19 | Cc1ccc(C(=O)Nc2noc3ccccc23)cc1 |  | 7.56 µM (active)
20 | CS(=O)(=O)N(CC(=O)NCC1CC1)c1cc(C(F)(F)F)ccc1Cl | -0.951% (inactive) | 

Row | SMILES | activity change, negative = inhibition | Potency
21 | CCC(Nc1ncnc2nc[nH]c12)c1nc2cccc(F)c2c(=O)n1-c1ccccc1 (centres undefined) | 4.09% (inactive) | 
22 | O=C(O)C1CN(Cc2ccc(-c3nc4cc(Cc5ccccc5F)ccc4s3)c(F)c2)C1 | 8.94% [at 11.5 µM] (inactive) | 
23 | CC1CCN(C(=O)CC#N)CC1N(C)c1ncnc2[nH]ccc12 (centres undefined) | -4.59% (inactive) | 
24 | Cc1ccc(C)c(OCCn2cc(C(=O)O)c3ccccc32)c1 | -3.65% (inactive) | 
25 | CCNC(=O)Nc1ncc(-c2cc(-c3c(C)cc(OC)cc3C)nc(-c3cnccn3)n2)s1 |  | 8.49 µM (active)
26 | COc1ccc(CCO[C@@H]2CCCC[C@H]2N2CC[C@@H](O)C2)cc1OC |  | 10.7 µM (active)
27 | Cc1cccc(C)c1-n1c(=O)c2cnc(Nc3ccc(N4CCN(C)CC4)cc3)nc2n2c3ccccc3nc12 | -1.16% (inactive) | 
28 | CCCN1CCC(c2cccc(S(C)(=O)=O)c2)CC1 |  | 8.49 µM (active)
29 | O=C(/C=C/c1cccc(S(=O)(=O)Nc2ccccc2)c1)NO |  | 21.3 µM (active)
30 | CCc1cnn2c(NCc3ccc[n+]([O-])c3)cc(N3CCCCC3CCO)nc12 (centres undefined) | 0.0321% (inactive) | 
31 | Cc1cc(-c2cc(O)ccc2Cl)cc2nnc(Nc3ccc(OCCN4CCCC4)cc3)nc12 |  | 16.9 µM (active)
32 | O=S(=O)(NCC1CC1)c1ccc(Nc2nccc(N3CCCc4cc(O)ccc43)n2)cc1 |  | 8.49 µM (active)
33 | Cc1cc(C(=O)N2CCCCc3ccccc32)ccc1CNC(=O)N1CCC[C@H]1C(=O)N(C)C | 2.42% (inactive) | 
34 | COc1ccc(-c2ccc3c(N4CCOCC4)nc(N4CC(C)OC(C)C4)nc3n2)cc1CO (centres undefined) | -2.98% (inactive) | 
35 | COc1cccc(C(=O)N2CCN(C(=O)COc3cccc(C)c3)CC2)c1OC | 5.33% (inactive) | 
36 | CN(C)C1CCN(C(=O)c2ccc(NC(=O)Nc3ccc(-c4nc(N5CCOCC5)nc(N5CCOCC5)n4)cc3)cc2)CC1 | -5.36% (inactive) | 
37 | CCC(COC)n1nnc2c(Nc3ccc(OC)cc3C)nc(C)cc21 (centres undefined) |  | 10.7 µM (active)
38 | C=CC(=O)Nc1cccc(CN2C(=O)N(c3c(Cl)c(OC)cc(OC)c3Cl)Cc3cnc(NCCCCN(CC)CC)nc32)c1 |  | 21.3 µM (active)
39 | O=C1N=C(N2CCOCC2)CN1c1ccc(Cl)cc1 | 1.47% (inactive) | 
